# Screens deposited in PubChem BioAssay by National Center for Advancing Translational Sciences (NCATS).
# Shown are actives, neighbours in structure and some others; about 19% of the full set was active somewhere.
# HT1080 IDH1KD tx: qHTS for induction of synthetic lethality in tumor cells producing 2HG: qHTS for the HT-1080-IDH1KD cell line; HT-1080 IDH1 knockdown viability, ATP luminescence, 48 h; Potency, µM (top dose mostly 46.1 µM), inactives show at the highest dose activity, negative = toxicity, actives largely listed as cytotoxic; 360,000 tested, 2% active; AID 686971, 2013;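 note: 0% = DMSO wells and -100% = cell-free medium wells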
#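 IDH1KD HT-1080 cells, 750/well, RPMI + 5% FBS; compound pinned after 2 h settling; 48 h, 37 °C; CellTiter-Glo luminescence; % activity normalised to DMSO and no-cell wells; curves fitted, classed by r2 and efficacy.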
# KB-V1 cytotox: qHTS assay for MDR1-selective chemotherapeutics: Primary screen using the drug-selected MDR subline cells KB-V1; KB-V1 MDR cells viability, CellTiter-Glo, 72 h; Potency, µM (doses to about 46.1 µM), usual class: cytotoxic; 400,000 tested, 3.4% active; note: nearly all actives have a fitted effect of over 60% in size
#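 Following 72 h at 37 degrees C with compound, KB-V1 cell viability was read by CellTiter-Glo luminescence, medium being phenol-red-free DMEM plus 10% FBS; concentration-response parameters came from normalized, curve-fitted qHTS data.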
# KB-3-1 cytotox: qHTS assay for MDR1-selective chemotherapeutics: Primary screen using the parental adenocarcinoma cell KB-3-1 | KB-3-1 viability, CellTiter-Glo ATP luminescence, 72 h | 400,000 tested, 1.4% active | Potency, µM (series often up to 46.1 µM), hits mostly cytotoxic; note: nearly all actives have a fitted effect of over 60% in size
#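 Cytotoxicity measured as CellTiter-Glo luminescence after 72 h at 37 C. Compound titrations were pinned onto drug-naive KB-3-1 parental adenocarcinoma cells grown in DMEM with 10% FBS, and normalized data fitted to concentration-response curves.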
# HT1080NT lethal: qHTS for induction of synthetic lethality in tumor cells producing 2HG: qHTS for the HT-1080-NT fibrosarcoma cell line | 360,000 tested, 1.6% active | Potency, µM (highest dose often 46.1 µM), inactives show at the top dose activity, negative = less viability, usual class: cytotoxic | HT-1080-NT fibrosarcoma viability, CellTiter-Glo ATP luminescence, 48 h;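 note: NT is the 2HG producing partner of a matched IDH1 knockdown line; 0% = DMSO-treated cells and -100% = media-only wells without cells; nearly all actives have a fitted effect of over 55% in size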
#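 A 48-hour cytotoxicity screen used HT-1080-NT cells plated 2 hours before compound delivery. ATP-based CellTiter-Glo luminescence measured viability, normalized to DMSO and no-cell controls.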
# TDP1 cell noCPT: qHTS for Inhibitors of human tyrosyl-DNA phosphodiesterase 1 (TDP1): qHTS in cells in absence of CPT | DT40 Tdp1-/- hTDP1 cells, no CPT, ATP luminescence, 48 h | Potency, µM (highest dose often 46.2 µM), for inactives: at the top dose activity change, negative = growth inhibition, actives largely listed as inhibitors | 420,000 tested, 15% active | AID 686978, 2013; note: nearly all actives have a fitted effect of over 55% in size
#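 A cellular qHTS used chicken DT40 cells lacking endogenous Tdp1 but carrying stably transfected human TDP1. Compounds were applied without camptothecin, and cell growth kinetics were judged by ATP-dependent luminescence after ≥48 hr.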
# TDP1 cell CPT: qHTS for Inhibitors of human tyrosyl-DNA phosphodiesterase 1 (TDP1): qHTS in cells in presence of CPT; chicken DT40 Tdp1-/-;hTDP1 cells + 20 nM CPT, ATP luminescence, 48 h; Potency, µM (series often up to 46.2 µM), for inactives: top-dose activity change, negative = growth inhibition, actives largely listed as inhibitors; 420,000 tested, 12% active; note: nearly all actives have a fitted effect of over 55% in size
#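 Chicken DT40 Tdp1-/- cells stably complemented with human TDP1 were seeded at 400 cells/well in medium containing 20 nM camptothecin, exposed to pin-transferred compounds, and grown at 37 °C for at least 48 hr. Viability was read as ATP luminescence.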
# * marks the source's active call; other numbers are inactive results; i = inactive; ? = inconclusive; . = no result given. Calls come from the whole dose curve; as a rule, active = well fitted curve in the direction sought with a large enough effect; inconclusive = small, poorly fitted or top-dose-only effect, or another doubt; inactive = no such curve, though single readings can be large; an effect the other way counts as inactive or inconclusive. Unless noted, % is set by controls: 0 for no effect and ±100 for the full control effect; potency is the fitted concentration of half-maximal effect.
SMILES,HT1080 IDH1KD tx,KB-V1 cytotox,KB-3-1 cytotox,HT1080NT lethal,TDP1 cell noCPT,TDP1 cell CPT
CCc1nc2ccc(C(=O)NCc3ccc(SC)cc3)cc2nc1CC,.,i,i,.,?,?
Cc1ccc(S(=O)(=O)N2CCN(C(=O)c3sccc3-c3ccccc3)CC2)cc1,0%,?,i,-1%,18µM*,?
COc1ccccc1OCCn1c(NC(=O)c2ccc(Cl)cc2)nc2ccccc21,.,i,i,.,-5%,-9%
COc1ccccc1C(=O)Nc1nnc(SCc2cc(=O)c3ccccc3[nH]2)s1,.,i,i,.,15µM*,15µM*
COc1ccc(CNC(=O)C2CCN(S(=O)(=O)c3ccc4c(c3)NC(=O)C(C)S4)CC2)cc1 (centres undefined),-4%,i,i,-11%,?,?
N#CNC(=Nc1ccccc1)SCc1ccc(C(=O)O)cc1,-4%,i,i,18%,-23%,6%
Cc1nn(C(=O)c2cccc([N+](=O)[O-])c2C)c(C)c1S(=O)(=O)N1CCCCCC1,.,.,.,.,-7%,-22%
O=C(Nc1cccc(C(F)(F)F)c1)C1CCCN1S(=O)(=O)c1cccc2cccnc12 (centres undefined),-28%,2.6µM*,i,-9%,16µM*,23µM*
O=C(NCc1ccccc1)c1cc(C2CCCCN2C(=O)CCCc2ccccc2)on1 (centres undefined),20%,i,i,-6%,?,-24%
Cc1c(C)c2ccc(O)c(CN3CCN(C)CC3)c2oc1=O,28%,i,i,27%,1%,5%
CC(OC(=O)C1=Cc2ccccc2OC1)C(=O)NCc1ccco1 (centres undefined),0%,i,i,0%,?,-8%
CCOC(=O)c1c(NC(=O)COC(=O)c2cc(OC)c(OC)cc2[N+](=O)[O-])sc(C)c1CC,8%,i,i,13%,15µM*,?
O=C(O)CSc1nnnn1C1CCCCC1,12%,i,i,14%,?,?
CCCN(Cc1cc2cccc(C)c2[nH]c1=O)C(=O)c1cccc(OC)c1,-20%,?,i,-2%,16µM*,?
COc1ccc(CN2C(=O)C(C)N(C(=O)c3c(F)cccc3F)c3ccccc32)cc1 (centres undefined),4%,i,i,-2%,8.2µM*,13µM*
CCc1cc(-c2cnnn2Cc2ccccc2)ccc1-c1cn(CC(C)C)nn1,?,10µM*,?,?,10µM*,?
O=S(=O)(O)c1cccc2c(N=Nc3ccc(O)c4ncccc34)cccc12,-10%,i,i,-6%,11%,?
O=C(NCc1ccccc1)C1=C[C@@H](c2csc3ccccc23)C[C@@H](OCCCCO)O1,?,?,5.8µM*,-28%,1.6µM*,1.6µM*
CCSc1nn(CC(=O)Nc2cccc(Cl)c2)c(N)c1S(=O)(=O)c1ccc(OC)cc1,.,i,i,.,?,?
Cc1cc(NC(=O)C2CC(=O)N(c3ccc(F)cc3)C2)no1 (centres undefined),0%,?,i,16%,-15%,-17%
